Potency data for 105 compounds are collected here from PubChem BioAssay AID588342 (National Center for Advancing Translational Sciences (NCATS), 2011).

Screen size: about 360,000 compounds; about 25,000 (6.9%) were called active. A call without a number means that no potency is given here. About 9% were inconclusive and are not listed. This is one part of a sample in which actives are shown more often than they occur. Calls come from the whole dose curve; as a rule, active = well fitted inhibition curve with a large enough effect; inconclusive = small, poorly fitted or top-dose-only effect; inactive = flat fitted curve, though single readings scatter.
Potency is the fitted concentration of half-maximal effect.

Luciferin 4-monooxygenase (Photinus pyralis), sequence (P08659 whole entry, looked up): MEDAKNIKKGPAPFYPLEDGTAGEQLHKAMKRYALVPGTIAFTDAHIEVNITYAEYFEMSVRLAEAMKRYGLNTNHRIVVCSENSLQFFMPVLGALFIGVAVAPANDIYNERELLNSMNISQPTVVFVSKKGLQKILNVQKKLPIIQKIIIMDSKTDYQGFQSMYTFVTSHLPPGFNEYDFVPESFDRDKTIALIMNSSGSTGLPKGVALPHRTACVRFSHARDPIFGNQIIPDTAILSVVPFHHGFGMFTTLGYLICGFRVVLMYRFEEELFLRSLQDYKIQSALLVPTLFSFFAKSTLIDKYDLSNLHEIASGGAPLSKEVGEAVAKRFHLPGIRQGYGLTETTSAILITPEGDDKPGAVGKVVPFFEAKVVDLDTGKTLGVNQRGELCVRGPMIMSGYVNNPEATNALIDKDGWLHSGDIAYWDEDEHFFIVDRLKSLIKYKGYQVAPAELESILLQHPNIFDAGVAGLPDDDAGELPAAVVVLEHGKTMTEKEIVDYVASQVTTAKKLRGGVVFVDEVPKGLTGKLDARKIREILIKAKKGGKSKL

This assay concerns the target Luciferin 4-monooxygenase (Photinus pyralis) (UniProt P08659). Description: qHTS profiling assay for firefly luciferase inhibitor/activator using purifed enzyme and Km concentrations of substrates (counterscreen for miR-21 project). Note: nearly all actives have a fitted effect of over 55% in size. Conditions: purified FLuc, luminescence inhibition; series mostly up to 57.5 µM. The essentials:
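Purified P. pyralis luciferase, 10 nM final, with Km-level 10 uM D-luciferin and 10 uM ATP in 50 mM Tris acetate pH 7.5, 10 mM Mg acetate, 0.01% Tween-20, 0.05% BSA; 6-point qHTS titration about 60 µM downward; luminescence read.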
On the technique in general: Quantitative high-throughput screening tests each substance at several concentrations.
With `Cc1ccc(N2C(=O)C3N=NN(CC(=O)N4N=C(c5cccc6ccccc56)CC4c4ccccc4)C3C2=O)cc1` (stereo not given), the Potency result was “inactive”.

On to `COc1c(O)cc2oc(-c3ccc(O)c(O)c3)cc(=O)c2c1O`, for which the Potency was 19 µM (active).

For the compound `O=C(Nc1ccc(NC(=O)c2ccccc2F)cc1)c1ccccc1F`, the Potency result was “inactive”.

With `CCN(CC(=O)Nc1ccc2c(c1)OCO2)S(=O)(=O)c1ccccc1`, the Potency entry was “inactive”.

For the compound `Cc1cc(C(C)(C)C)n2nc(C)c(-c3ccccc3)c2n1`, the Potency result was “inactive”.

As for `Cc1cccc(N2CCN(C(=O)c3ccc4c(c3)CCN4S(=O)(=O)c3ccccc3)CC2)c1C`, the Potency entry is “inactive”.

Consider `COC(=O)c1sccc1NC(=O)COc1ccc(Cl)cc1`, for which the Potency entry was “inactive”.

As for `O=C(NNS(=O)(=O)c1ccc(F)cc1)c1cnccn1`, the Potency result is “inactive”.

In the case of `O=C(c1cc(-c2ccccc2O)on1)N1CCCC1`, the Potency was 6.75 µM (active).

In the case of `CCc1ccc2c(c1)cc(CN(C(=S)Nc1ccccc1Cl)C1CC1)c1nnnn12`, the Potency entry is “inactive”.

On to `O=C(CN(Cc1ccccc1)C(=O)c1ccc2c(c1)OCCO2)NCc1ccc2c(c1)OCO2`, for which the Potency result is “inactive”.

For `CCC(C(=O)OC)n1cnc2c(oc3ccccc32)c1=O` (stereo not given), the Potency entry was “inactive”.

Regarding `CN(c1ccccc1)S(=O)(=O)c1ccc(Cl)c(C(=O)NCCc2c[nH]c3ccccc23)c1`, the Potency entry was “inactive”.

Regarding `O=C(CNC(=O)c1ccccc1)NCC(=O)OCC(=O)c1ccccc1`, the Potency entry is “inactive”.

As to `CNC(=O)c1csc(Cc2c(Cl)sc3ccc(Cl)cc23)n1`, the Potency result is “inactive”.

In the case of `O=C(c1cc(-c2cccs2)on1)N1CCCCC1`, the Potency was 23.9 µM (active).

With `Cc1nn(Cc2ccccc2)c(C)c1C(=O)N1CCN(CC(=O)Nc2ccccc2Cl)CC1`, the Potency entry was “inactive”.

For `O=S(=O)(Nc1ccccc1)c1ccc(NS(=O)(=O)c2cccs2)cc1`, the Potency result was “inactive”.

For the compound `CCOC(=O)c1cc2c(=O)n3ccccc3nc2n(CC2CCCO2)c1=NC(=O)c1ccccc1Br` (stereo not given), the Potency entry is “inactive”.

As for `COc1ccc2c(c1)CCc1c(C(=O)Nc3cc(C)ccc3O)noc1-2`, the Potency entry was “inactive”.

In the case of `O=S(=O)(c1cccs1)N1CCN(CCOc2ccccc2)CC1`, the Potency result was “inactive”.

`Cc1ccc(Cn2c(SCC(=O)N/N=C/c3ccccc3OCC(=O)O)nc3ccccc32)cc1`: the Potency entry was “inactive”.

Consider `CC(C)COc1ccc(C(=O)OCC(=O)NCCC2=CCCCC2)cc1`, for which the Potency result is “inactive”.

With `Cc1nn2c(=O)cc(COC(=O)CNC(=O)c3ccc(F)cc3)nc2s1`, the Potency result was “inactive”.

For `Cc1ccc(C(=O)Nc2ccc(C(=O)O)cc2)cc1S(=O)(=O)Nc1ccccc1`, the Potency result is “inactive”.

Take `Cc1cccc(NC(=O)c2sc3nc(N4CCOCC4)c4c(c3c2N)CCCC4)c1`: the Potency entry is “inactive”.

As for `O=S(=O)(Nc1ccccc1Br)c1cccs1`, the Potency entry is “inactive”.

In the case of `Cc1ccc(Cl)cc1NC(=O)COC(=O)CC(C)(C)C`, the Potency entry was “inactive”.

Consider `O=C(Nc1cccc(Cl)c1)C1CCCN(c2cnccn2)C1` (stereo not given), for which the Potency result is “inactive”.

On to `O=C(O)/C=C/c1cn(-c2ccccc2)nc1-c1cccs1`, for which the Potency was 21.3 µM (active).

On to `COc1ccc(OC)c(CNC(=O)c2c3c(nc4ccccc24)C(=O)N(C2CCCCC2)C3)c1`, for which the Potency entry was “inactive”.

`O=C(Nc1ccc2c(c1)OCCO2)c1ccoc1`: the Potency was 21.3 µM (active).

Turning to `COc1ccc(CCN2C(=O)c3oc4cc(C)cc(C)c4c(=O)c3C2c2ccccc2F)cc1OC` (stereo not given), the Potency result is “inactive”.

For `Cc1ccccc1CSc1nnc(-c2ccccc2)c(=O)[nH]1`, the Potency was 19 µM (active).

On to `CC(C)C(=O)Nc1ccc2c(c1)oc1ccccc12`, for which the Potency is 2.69 µM (active).

`Cn1sc(NC(=O)c2ccccc2)nc1=O`: the Potency is 19 µM (active).

As to `Cc1ccnc(NC(=O)c2ccco2)n1`, the Potency entry was “inactive”.

In the case of `Cc1ccc(C2CCN(C(=O)c3cnn(-c4ccccc4Cl)c3C3CCN(C(=O)OC(C)(C)C)CC3)C2)cc1` (stereo not given), the Potency entry was “inactive”.

As to `O=C(O)/C=C/C(=O)NNc1ccc([N+](=O)[O-])cc1`, the Potency entry was “inactive”.

For the compound `COc1ccccc1C(=O)Nc1c(C(=O)Nc2ccc(C)cc2)oc2ccccc12`, the Potency result is “inactive”.

On to `C#CCOc1ccc(C2CC(=O)Nc3c2c(C)nn3-c2nc(C)cc(C)n2)cc1` (stereo not given), for which the Potency entry was “inactive”.

In the case of `CCOC(=O)C1CCCN(CCSc2ccc(C)cc2)C1` (stereo not given), the Potency result is “inactive”.

For the compound `CCOc1cc(C(=O)Nc2nnc3n2CCS3)cc(OCC)c1OCC`, the Potency entry is “inactive”.

With `O=C(Nc1ccc(Cl)cc1)Nc1nnc(/C=C/c2ccccc2)s1`, the Potency entry is “inactive”.

Take `C=CCC(NCc1ccco1)c1ccc(OC)cc1` (stereo not given): the Potency entry is “inactive”.

Consider `CCOc1cc(/C=C(/C#N)c2ccc(Cl)cc2)cc(Cl)c1OCC(=O)O`, for which the Potency is 3.79 µM (active).

Take `O=C(Nc1ccc2c(c1)OCO2)C1CC1(Cl)Cl` (stereo not given): the Potency was 16.9 µM (active).

`O=C(CCc1nnc2ccc(NCc3ccco3)nn12)Nc1cc(F)ccc1F`: the Potency result was “inactive”.

`COc1ccccc1CNC(=O)C(=O)NCC(c1ccco1)S(=O)(=O)c1ccc(F)cc1` (stereo not given): the Potency result is “inactive”.

As for `Cc1cc(C(=O)OCC(=O)N2c3ccccc3NC(=O)C2(C)C)c(C)n1-c1ccccc1`, the Potency result was “inactive”.

On to `COc1ccc2oc(N)c(C=O)c(=O)c2c1`, for which the Potency entry is “inactive”.

For `COc1ccc(-c2csc(-c3cccs3)n2)cc1OC`, the Potency was 23.9 µM (active).

`Cc1cccc(-n2c(C)cc(/C=N\NC(=O)c3cccs3)c2C)c1`: the Potency is 1.2 µM (active).

`COc1ccc(Cn2cc(C(=O)c3ccc(C)cc3)c(=O)c3cc(OC)c(OC)cc32)cc1`: the Potency entry was “inactive”.

Regarding `CC(=O)CCC(=O)c1ccc2ccccc2c1`, the Potency is 26.9 µM (active).

As for `Cc1ccc(S(=O)(=O)NCC(=O)Nc2ccc3c(c2)OCCO3)cc1`, the Potency entry is “inactive”.

As for `COc1cc2ccccc2cc1C(=O)N1CCOCC1`, the Potency entry is “inactive”.

As for `C=CCc1cccc2cc(C(=O)Nc3ccc(NC(C)=O)cc3)c(=O)oc12`, the Potency result is “inactive”.

Turning to `CCCc1cc(=O)oc2c(C)c(OCC(=O)Nc3ccccn3)ccc12`, the Potency is 1.69 µM (active).

As for `Cc1ccccc1OCc1nc2c3cnn(-c4ccccc4F)c3ncn2n1`, the Potency entry was “inactive”.

Consider `Cc1ccc(Cl)cc1NC(=O)CCS(=O)(=O)c1ccc(Br)s1`, for which the Potency entry was “inactive”.

On to `CC(Sc1nc(-c2ccccc2)cc(C(F)(F)F)n1)C(=O)Nc1ccc2c(c1)OCO2` (stereo not given), for which the Potency entry is “inactive”.

For `CCN(CC)C(=O)c1nc[nH]c1C(=O)N(C)Cc1ccccc1`, the Potency entry is “inactive”.

Take `NS(=O)(=O)c1ccc2nc(NC(=O)C3=COCCO3)sc2c1`: the Potency was 12 µM (active).

As to `CN(Cc1ccccc1)c1ccc(-c2nc(-c3ccccc3)no2)cc1[N+](=O)[O-]`, the Potency entry was “inactive”.

As to `CC(=O)N/C(=C\c1ccc(F)cc1)C(=O)NC(Cc1ccccc1)C(=O)O` (stereo not given), the Potency result is “inactive”.

For `O=C(CN1C(=O)COc2ccc(S(=O)(=O)N3CCCCCC3)cc21)N1CCN(c2cccc(C(F)(F)F)c2)CC1`, the Potency result is “inactive”.

Regarding `CCCCCOC(=O)NCCOC(=O)Nc1ccc(C(=O)OCC)cc1`, the Potency entry was “inactive”.

In the case of `CCC(C)Sc1nnc(-c2c[nH]c3ccccc23)n1CCOC` (stereo not given), the Potency entry is “inactive”.

As for `COc1ccc(NC(=O)c2ccc(OC)cc2)cc1`, the Potency is 4.78 µM (active).

Turning to `NS(=O)(=O)c1ccc(NC(=O)/C=C/c2ccccc2Cl)cc1`, the Potency entry is “inactive”.

As to `C/C(=N\NC(=O)Cc1ccc(Br)cc1)c1cccnc1`, the Potency result is “inactive”.

Turning to `Cc1ccc(C)n1-c1nnc(N2CCC(C(=O)NCc3ccc(F)cc3)CC2)s1`, the Potency result is “inactive”.

Turning to `CCOC(=O)N1CCC(NC(=O)c2ccc3nc(N4CCOCC4)sc3c2)CC1`, the Potency entry is “inactive”.

`CCOC(=O)c1ccc(NC(=O)CC2C(=O)N(c3cccc(OC)c3)C(=O)N2C2CCCCC2)cc1` (stereo not given): the Potency result was “inactive”.

Take `CCOC(=O)[C@H]1[C@H]2COc3ccc(C)cc3[C@@H]2N2C(=O)CN(Cc3ccc(F)cc3)C(=O)[C@@]12C`: the Potency entry was “inactive”.

On to `COc1ccc(Cl)cc1NC(=O)CN(C)C(=O)c1ccc2n[nH]nc2c1`, for which the Potency entry was “inactive”.

In the case of `COCCNC(=O)COc1ccccc1C`, the Potency result was “inactive”.

Consider `O=C1NC(c2ccncc2)Nc2sc3c(c21)CCCC3` (stereo not given), for which the Potency was 21.3 µM (active).

Turning to `COc1ccccc1NC(=O)Cn1cnc2ccc(S(=O)(=O)N3CCC(C)CC3)cc2c1=O`, the Potency entry is “inactive”.

For the compound `O=C1CSC(=S)N1c1ccc(O)cc1`, the Potency result was “inactive”.

In the case of `COc1ccc(C(=O)Nc2c(Cl)cc(Cl)cc2C(=O)N2CCC(C)CC2)cc1`, the Potency entry was “inactive”.

As for `Cc1ccn(-c2cccc(-n3ccc(C)n3)n2)n1`, the Potency was 3.38 µM (active).

Regarding `Cc1ccccc1CNC(=O)c1cccc(NC(=O)c2nsc3ccccc23)c1`, the Potency was 5.36 µM (active).

As to `CCOC(=O)CCCNC(=O)COC(=O)/C=C/c1ccc2c(c1)OCO2`, the Potency entry is “inactive”.

Take `COc1ccc(CC(=O)NCCc2sc3nc(-c4ccc(OC)cc4)nn3c2C)cc1`: the Potency entry is “inactive”.

For `CC(C)c1ccc(Nc2nnc(SCC(=O)c3nnc(-c4ccccc4)o3)s2)cc1`, the Potency was 10.7 µM (active).

Take `Clc1ccc(CSc2nnc(/C=C/c3ccccc3)o2)c(Cl)c1`: the Potency entry is “inactive”.

For the compound `Clc1ccc(-c2cc(-c3ccccn3)on2)c(Cl)c1`, the Potency is 0.0757 µM (active).

Turning to `S=C(NCCc1ccccc1)NCc1ccccc1Cl`, the Potency entry is “inactive”.

In the case of `CCn1c(C)c(C)c2cc(C(=O)NCCc3cc(OC)ccc3OC)ccc21`, the Potency entry is “inactive”.

In the case of `COc1ccc(Nc2cc(=O)oc3ccccc23)cc1`, the Potency result was “inactive”.

For `COc1ccc([C@H]2CC(=O)C=C(/C=C/c3ccccc3)C2)cc1`, the Potency result was “inactive”.

Take `CCn1c2ccccc2c2cc(CC(N)=O)ccc21`: the Potency result was “inactive”.

In the case of `COc1ccc(NC(=O)CS(=O)(=O)c2ccccc2)cc1`, the Potency entry was “inactive”.

For `NC(=O)C1CCN(C(=O)c2cccc(NC(=O)c3nsc4ccccc34)c2)CC1`, the Potency is 12 µM (active).

Regarding `O=S(=O)(c1ccc(SCc2ccc(Br)cc2)nc1)N1CCOCC1`, the Potency result was “inactive”.

For `COc1ccc(C)cc1NC(=O)CCCN1C(=O)NC(C)(C)C1=O`, the Potency result is “inactive”.

`CC(C)Oc1ccc(/C=C(\NC(=O)/C=C/c2ccco2)C(=O)NCCc2nc3ccccc3[nH]2)cc1`: the Potency entry is “inactive”.

On to `Clc1ccc(N/N=C/c2cccs2)nn1`, for which the Potency entry was “inactive”.

Turning to `CCOC(=O)c1ccc(NC(=O)Cn2cc(S(=O)(=O)Cc3ccccc3F)c3ccccc32)cc1`, the Potency entry is “inactive”.

Take `Cc1ccc(CCNC(=O)C2CCN(c3nnc(-n4cccc4CNc4ccc(C)cc4)s3)CC2)cc1`: the Potency entry was “inactive”.

As for `CC(C)CC(NS(=O)(=O)c1ccc2c(c1)oc(=O)n2C)C(=O)NCc1ccccc1Cl` (stereo not given), the Potency result is “inactive”.

For `COc1ccc(-n2cnc3cc(NCc4ccco4)ccc32)cc1`, the Potency was 7.57 µM (active).

Take `O=c1c(=O)n(Cc2c(F)cccc2Cl)ccn1Cc1ccccc1`: the Potency entry was “inactive”.
